{"source": "PubChem BioAssay", "note": "Results with a measured potency or affinity are listed apart. Calls of active or inactive are those of the source.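 How the source made its calls, unless noted: active means a fitted half-maximal concentration no higher than twice the top valid tested dose, with signal falling as cells die; inconclusive means flat curve between -70% and -30%, or poor fit; inactive means the rest, including signal rising instead of falling.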", "data": [{"assay": "viability loss in HepG2 hepatoma cells – cell-based, cherry-picks, set 2, cytotoxicity control, dose response (AID 687002;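 active means a dose-response fit showing signal loss, with half-maximal concentration no higher than twice the top tested dose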)", "details": "ATP luminescence (CellTiter-Glo), 48 h; series mostly up to 26 µM", "values": [{"smiles": "O=C(CSc1ncnc2c1cnn2-c1ccc(Cl)cc1)NCc1ccc2c(c1)OCO2", "outcome": "inactive"}, {"smiles": "CCCNC(=O)N1C[C@@H]2[C@H](c3ccccc31)[C@H](CO)N2Cc1ccc(OC)cc1", "outcome": "inactive"}, {"smiles": "CN1C(=O)c2cc(NC(=O)NC3CCCC3)ccc2OC[C@H]2O[C@@H](CC(=O)NCC3CC3)CC[C@@H]21", "outcome": "inactive"}, {"smiles": "COc1ccc(-n2cc(CNCCc3nc(C)cc(C)n3)c(-c3ccccc3Cl)n2)cc1", "outcome": "inactive"}, {"smiles": "O=C1CCC(C(=O)Nc2ccc(Cl)cc2)N1", "note": "(stereo not drawn)", "outcome": "inactive"}, {"smiles": "C[C@@H]1CN([C@@H](C)CO)S(=O)(=O)c2ccc(C#Cc3ccc(F)cc3)cc2O[C@H]1CN(C)C(=O)NC1CCCC1", "outcome": "inactive"}, {"smiles": "C[C@H](CO)N1C[C@H](C)[C@H](CN(C)Cc2cccnc2)Oc2ncc(C#CC3(O)CCCC3)cc2C1=O", "outcome": "inactive"}, {"smiles": "Cc1ccc(NC(=O)C2(C)CCN2C(=O)CC2CCCC2)cc1", "note": "(stereo not drawn)", "outcome": "inactive"}, {"smiles": "C[C@H](CO)N1C[C@H](C)[C@H](CN(C)S(=O)(=O)c2ccccc2)Oc2ccc(NS(=O)(=O)c3ccc(F)cc3)cc2C1=O", "outcome": "inactive"}]}, {"assay": "viability loss in HeLa cells – cell-based, ATP luminescence, cherry-pick samples, cytotoxicity control, dose response (AID 687004)", "details": "ATP luminescence (CellTiter-Glo), 48 h; series mostly up to 26 µM", "values": [{"smiles": "C/C=C/c1cnc2c(c1)C(=O)N([C@H](C)CO)C[C@@H](C)[C@@H](CN(C)C(=O)C1CCCCC1)O2", "outcome": "inactive"}, {"smiles": "COc1ccc(CNC(=O)C[C@H]2CC[C@H]3[C@@H](COc4ccc(NC(=O)C5CC5)cc4C(=O)N3C)O2)cc1", "outcome": "inactive"}, {"smiles": "CC(=O)N1[C@@H]2c3ccc(-c4ccccc4)c(=O)n3C[C@H]1[C@H](CO)[C@H]2C(=O)Nc1ccccc1", "outcome": "inactive"}, {"smiles": "CC(Sc1ncnc2c1cnn2-c1ccccc1)C(=O)Nc1ccc(N2CCOCC2)cc1", "note": "(stereo not drawn)", "outcome": "inactive"}, {"smiles": "COc1ccccc1C(=O)Nc1ccc2c(c1)C(=O)N(C)C[C@@H](OC)[C@H](C)CN(C)[C@@H](C)CO2", "outcome": "inactive"}, {"smiles": "Cc1ccc(N(C(=O)C2CCC(=O)N2)C2(C(=O)NC3CCCCC3)CCCCC2)cc1", "note": "(stereo not drawn)", "outcome": "inactive"}, {"smiles": "CNC[C@@H]1OCCCC[C@H](C)Oc2ccc(NC(=O)NC(C)C)cc2C(=O)N([C@H](C)CO)C[C@H]1C", "outcome": "inactive"}, {"smiles": "COc1ccc(NC(=O)Nc2ccc3c(c2)C(=O)N([C@H](C)CO)C[C@@H](C)[C@H](CN(C)S(=O)(=O)c2ccc(Cl)cc2)OCCCC[C@@H](C)O3)cc1", "outcome": "inactive"}, {"smiles": "Cc1noc(C)c1NC(=O)Nc1ccc2c(c1)C(=O)N([C@H](C)CO)C[C@H](C)[C@H](CN(C)CC1CCCCC1)O2", "outcome": "inactive"}, {"smiles": "CO[C@H]1CC[C@@H]2CCOc3c(C#N)cccc3C(=O)N(C)C[C@H](OC)[C@@H](C)C(=O)N(C)C[C@@H]1O2", "outcome": "inactive"}, {"smiles": "CC(C)NC(=O)Nc1ccc2c(c1)C(=O)N([C@H](C)CO)C[C@@H](C)[C@H](CN(C)C(=O)Nc1ccccc1)OCCCC[C@@H](C)O2", "outcome": "inactive"}, {"smiles": "CCCNC(=O)N(C)C[C@H]1Oc2ncc(C#CC3CCCCC3)cc2C(=O)N([C@@H](C)CO)C[C@@H]1C", "outcome": "inactive"}, {"smiles": "C[C@@H]1CN([C@H](C)CO)C(=O)Cc2cc(NC(=O)CCCCCC(=O)Nc3ccccc3N)ccc2O[C@H]1CN(C)Cc1ccc2c(c1)OCO2", "outcome": "inactive"}, {"smiles": "CC(C)NC(=O)N(C)C[C@@H]1OCCCC[C@@H](C)Oc2ccc(NC(=O)c3ccccc3)cc2C(=O)N([C@H](C)CO)C[C@H]1C", "outcome": "inactive"}, {"smiles": "Cc1noc(C)c1NC(=O)Nc1ccc2c(c1)C(=O)N(C)[C@H]1CC[C@H](CC(=O)N[C@H]3CCN(Cc4ccccc4)C3)O[C@H]1CO2", "outcome": "inactive"}, {"smiles": "Cc1noc(C)c1S(=O)(=O)Nc1ccc2c(c1)CC(=O)N([C@@H](C)CO)C[C@@H](C)[C@@H](CN(C)S(=O)(=O)c1cccs1)O2", "outcome": "inactive"}, {"smiles": "CO[C@@H]1CN(C)C(=O)c2cc(NS(=O)(=O)C3CCCCC3)ccc2OC[C@H](C)NC[C@@H]1C", "outcome": "inactive"}, {"smiles": "C/C=C/c1ccc([C@@H]2[C@@H](CO)N3CCCCN(C(=O)Nc4ccc(OC)cc4)C[C@H]23)cc1", "outcome": "inactive"}, {"smiles": "C[C@@H]1CN([C@@H](C)CO)C(=O)c2cc(NC(=O)C3CCCCC3)ccc2O[C@@H](C)CCCCO[C@@H]1CN(C)C(=O)NC1CCCCC1", "outcome": "inactive"}, {"smiles": "C[C@H](CO)N1C[C@H](C)[C@H](CN(C)Cc2cccc(C(F)(F)F)c2)OCc2cnnn2CCCC1=O", "outcome": "inactive"}, {"smiles": "COc1ccc(-c2cnc3c(c2)C(=O)N([C@@H](C)CO)C[C@@H](C)[C@@H](CN(C)S(C)(=O)=O)O3)cc1", "outcome": "inactive"}, {"smiles": "CCC(=O)N(C)C[C@H]1Oc2cc(C#CC(C)(C)O)ccc2S(=O)(=O)N([C@@H](C)CO)C[C@@H]1C", "outcome": "inactive"}, {"smiles": "O=C(C[C@H]1C=C[C@H](NC(=O)Nc2cc(F)ccc2F)[C@@H](CO)O1)NCCCN1CCOCC1", "outcome": "inactive"}, {"smiles": "C[C@@H]1CN([C@H](C)CO)C(=O)c2cc(C#CC(C)(C)O)cnc2O[C@@H]1CN(C)Cc1cncnc1", "outcome": "inactive"}, {"smiles": "CCC(=O)N[C@H]1C=C[C@H](CC(=O)NCC2CCCCC2)O[C@@H]1CO", "outcome": "inactive"}, {"smiles": "O=C(C[C@H]1C[C@@H]2c3cc(NC(=O)c4cccnc4)ccc3O[C@@H]2[C@@H](CO)O1)NCCc1ccccc1", "outcome": "inactive"}, {"smiles": "O=C(NC(=S)Nc1ccccc1)c1cc([N+](=O)[O-])ccc1N1CCOCC1", "outcome": "inactive"}, {"smiles": "CC(C)NC(=O)Nc1ccc2c(c1)C(=O)N([C@@H](C)CO)C[C@@H](C)[C@@H](CN(C)C(=O)c1ccncc1)OCCCC[C@@H](C)O2", "outcome": "inactive"}, {"smiles": "C[C@@H]1CN([C@@H](C)CO)C(=O)c2cc(NS(=O)(=O)c3ccccc3)ccc2O[C@H]1CN(C)C(=O)NC1CCCCC1", "outcome": "inactive"}, {"smiles": "C[C@@H]1CN([C@H](C)CO)C(=O)c2cc(-c3ccc(F)cc3)cnc2O[C@H]1CN(C)CC1CCCCC1", "outcome": "inactive"}, {"smiles": "O=C(CSc1ncnc2c1cnn2-c1ccc(Cl)cc1)NCc1ccc2c(c1)OCO2", "outcome": "inactive"}, {"smiles": "CCCNC(=O)N1C[C@@H]2[C@H](c3ccccc31)[C@H](CO)N2Cc1ccc(OC)cc1", "outcome": "inactive"}, {"smiles": "CN1C(=O)c2cc(NC(=O)NC3CCCC3)ccc2OC[C@H]2O[C@@H](CC(=O)NCC3CC3)CC[C@@H]21", "outcome": "inactive"}, {"smiles": "COc1ccc(-n2cc(CNCCc3nc(C)cc(C)n3)c(-c3ccccc3Cl)n2)cc1", "outcome": "inactive"}, {"smiles": "O=C1CCC(C(=O)Nc2ccc(Cl)cc2)N1", "note": "(stereo not drawn)", "outcome": "inactive"}, {"smiles": "C[C@@H]1CN([C@@H](C)CO)S(=O)(=O)c2ccc(C#Cc3ccc(F)cc3)cc2O[C@H]1CN(C)C(=O)NC1CCCC1", "outcome": "inactive"}, {"smiles": "C[C@H](CO)N1C[C@H](C)[C@H](CN(C)Cc2cccnc2)Oc2ncc(C#CC3(O)CCCC3)cc2C1=O", "outcome": "inactive"}, {"smiles": "Cc1ccc(NC(=O)C2(C)CCN2C(=O)CC2CCCC2)cc1", "note": "(stereo not drawn)", "outcome": "inactive"}, {"smiles": "C[C@H](CO)N1C[C@H](C)[C@H](CN(C)S(=O)(=O)c2ccccc2)Oc2ccc(NS(=O)(=O)c3ccc(F)cc3)cc2C1=O", "outcome": "inactive"}]}]}
